# Screens: PubChem, several laboratories
# Shown are actives, neighbours in structure and some others; about 28% of the full set was active somewhere.
# CYP2C19 inhib = human CYP2C19 inhibition; P33261; CYP2C19 Supersomes, luciferin-H EGE luminescence, 30 min; inhibition, % at 5 µM; 96,000 tested, 21% active; AID 778;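 active means CYP2C19 inhibition above a set limit at 5 µM in the primary screen, cut at about 50% in these data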;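 further: plate controls were negative control wells for no effect and 2.5 mM tranylcypromine positive control for full effect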
# CYP2C9 inhib = human CYP2C9 inhibition. AID 777. 96,000 tested, 20% active. P11712. CYP2C9 Supersomes, luciferin-H conversion, luminescence. inhibition, % at 5 µM;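 active means blocking of liver enzyme CYP2C9 beyond about 50% at 5 µM, limit read from the data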
# DAT uptake mod = modulates human dopamine transporter uptake under cocaine; 110,000 tested, 1.3% active; B-score at 10 µM; LLC-PK1 hDAT cells, [14C]-dopamine uptake with cocaine IC80; actives deviate in either direction;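 active means Z score or B-score, a plate-position-corrected score, falls beyond the plate's 99.7% confidence bounds, in either direction; inactive means both scores lie inside the 99.7% bounds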;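 further: scored against the spread of the other compound wells on the same plate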
# Target sequence (Q01959 whole entry, looked up): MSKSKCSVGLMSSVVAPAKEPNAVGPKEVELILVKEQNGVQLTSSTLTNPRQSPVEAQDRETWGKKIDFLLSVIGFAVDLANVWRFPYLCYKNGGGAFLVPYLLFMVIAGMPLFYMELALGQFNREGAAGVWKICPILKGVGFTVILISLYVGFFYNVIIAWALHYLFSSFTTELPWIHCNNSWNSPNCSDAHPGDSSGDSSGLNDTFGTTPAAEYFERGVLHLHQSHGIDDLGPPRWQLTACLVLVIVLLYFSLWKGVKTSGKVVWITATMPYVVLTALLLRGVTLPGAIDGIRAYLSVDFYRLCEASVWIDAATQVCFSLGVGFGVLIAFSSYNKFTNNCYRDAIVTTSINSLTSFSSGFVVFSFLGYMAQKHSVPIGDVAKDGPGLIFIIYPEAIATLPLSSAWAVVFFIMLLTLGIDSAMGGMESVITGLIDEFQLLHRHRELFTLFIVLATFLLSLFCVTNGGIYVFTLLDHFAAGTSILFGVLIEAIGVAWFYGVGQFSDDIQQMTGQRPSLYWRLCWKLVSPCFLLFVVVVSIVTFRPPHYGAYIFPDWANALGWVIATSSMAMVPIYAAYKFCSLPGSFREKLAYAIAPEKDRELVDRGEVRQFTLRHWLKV
# CYP2C19 act = increases human CYP2C19 enzyme activity; P33261; recombinant CYP2C19, luciferin-H EGE luminescence; active compounds read high; 0 = fully inhibited enzyme, 1 = untreated enzyme; activation factor at 5 µM; 96,000 tested, under 10 active; AID 1025;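 active means activation factor of at least 2 at 5 µM in the primary screen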;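 further: 0 = wells with 2.5 mM tranylcypromine and 1 = vehicle-only wells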
# D1 mod = D1 dopamine receptor (human) allosteric modulation; 58,000 tested, 5.9% active; B-score at 10 µM; HEK293 D1, CRE-luciferase, dopamine EC30 potentiation; actives deviate in either direction;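 active means luminescence count or its row- and column-corrected plate score outside the 99.7% band of the plate's sample wells, on either side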
# CYP2C9 activ = increases human cytochrome P450 2C9 activity; activation factor at 5 µM; P11712; recombinant CYP2C9, luciferin-H conversion, luminescence; active compounds read high; factor 1 = untreated enzyme, 0 = blocked; AID 1024; 96,000 tested, 1.4% active;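 active means activation factor of 2 or more for CYP2C9 at a 5 µM dose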;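 further: 0 = sulfaphenazole-blocked wells and 1 = vehicle-only wells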
# Starred values were filed as active, the others as inactive; / = no result given.
SMILES,CYP2C19 inhib,CYP2C9 inhib,DAT uptake mod,CYP2C19 act,D1 mod,CYP2C9 activ
CCOC(=O)NC(O)C(=O)c1cccs1 (configuration not stated),-9,-9,-0.028,1.1,/,1.1
CCCOc1cc(C)nc(-c2ccccc2O)n1,-3,-1,-0.00047,1,/,1
CCOc1ccc(NC(=O)CC2C(=O)N(c3ccccc3)C(=O)N2Cc2ccccn2)cc1 (configuration not stated),33,24,1.1,0.7,/,0.8
CC1=C(C(=O)Nc2ccccc2)C(c2ccccc2)N2C(=O)CSC2=N1 (configuration not stated),3,8,-0.66,1,-1.1,0.9
Cc1ccc(-c2cc(C(F)F)n3ncc(C(=O)NCc4ccco4)c3n2)cc1,24,44,-0.21,0.8,-1.8,0.6
O=C(CCC(=O)OCC(=O)c1cccc([N+](=O)[O-])c1)Nc1ccccc1Cl,-7,-16,-0.0063,1.1,/,1.2
Cn1c(=O)n(Cc2ccccc2F)c2ccccc21,70*,35,-0.19,0.3,0.77,0.6
Cc1ccc(S(=O)(=O)NCc2ccncc2)cc1,97*,24,0.32,0,/,0.8
O=C(CN1CCN(c2ccccn2)CC1)N1c2ccccc2Sc2ccc(C(F)(F)F)cc21,73*,44,0.98,0.3,0.12,0.6
Cc1ccc(Cn2cccc(NC(=O)NC3CCCCC3)c2=O)cc1,65*,33,0.064,0.4,/,0.7
COC(=O)c1cc(NC2c3ccccc3C(=O)N2c2cccnc2)cc(C(=O)OC)c1 (configuration not stated),/,/,-1.1,/,-0.0062,/
CCOC(=O)c1c(C)[nH]c(C(=O)OCc2c(C)noc2C)c1C,50*,80*,0.041,0.5,0.82,0.2
CCOC(=O)N1CCC(N2C(=O)c3ccccc3C2Nc2ccccc2)CC1 (configuration not stated),65*,80*,1,0.4,/,0.2
CCOC(=O)N1CCN(C(=O)CSCC(=O)N=c2sc3cc(OC)ccc3n2C)CC1,/,/,/,/,0.42,/
O=C(c1ccc2c(c1)OCCO2)C1CCN(S(=O)(=O)c2ccc(F)cc2)CC1,-4,-8,-0.41,1,1.2,1.1
CC1(C)c2[nH]c3ccccc3c2C[C@H]2C(=O)N(Cc3ccccc3)C(=O)N21,/,/,2.8*,/,/,/
Cc1ccc(-c2nnc(SCc3nc(N)nc(Nc4ccccc4C)n3)n2N)cc1,42,37,/,0.6,/,0.6
O=C(c1cccc(S(=O)(=O)N2CCCCC2)c1)N1CCN(S(=O)(=O)c2ccc(F)cc2)CC1,35,41,/,0.6,/,0.6
O=C(CSc1nnnn1-c1ccccc1Cl)Nc1ccc2c(c1)OCCO2,-3,-13,-0.014,1,-0.87,1.1
OC(COc1ccccc1)CN1CCOCC1 (configuration not stated),/,/,0.00019,/,/,/
CC1Cc2ccccc2N1C(=O)CN1CCc2ccccc2C1 (configuration not stated),92*,36,-0.96,0.1,1.5,0.6
Cc1ccc(CNC(=O)C(OC(=O)c2ccco2)C(C)C)cc1 (configuration not stated),86*,61*,1,0.1,-0.37,0.4
Cc1cc(NC(=O)CSc2cn(C)c3ccccc23)no1,95*,9,-0.47,0.1,-0.62,0.9
CCN(CC)c1nc2ccccc2c(N)c1-c1ccccc1,37,36,-0.12,0.6,/,0.6
O=C1c2ccccc2C(=O)N1CSc1nnc2c3ccccc3n(CCc3ccccc3)c2n1,31,40,-0.5,0.7,/,0.6
SMILES,CYP2C19 inhib,CYP2C9 inhib,DAT uptake mod,CYP2C19 act,D1 mod,CYP2C9 activ
CCC(C)NC(=O)CSc1nnc(-c2cc(-c3ccc(C)cc3)nc3ccccc23)n1N (configuration not stated),14,47,0.67,0.9,/,0.5
Cc1ccc(-c2csc(=S)n2CC(=O)OCC(=O)NC(C)C(C)C)cc1 (configuration not stated),42,69*,0.28,0.6,/,0.3
Cc1cc(Nc2nnnn2-c2ccccc2)n(-c2ccccc2)n1,9,24,-1.6,0.9,/,0.8
CN1C=CC(=C2C(=O)c3ccccc3C2=O)C=C1,31,28,-0.8,0.7,-3.1,0.7
COc1ccc(C(=O)NCc2cccnc2)cc1OC,-4,-3,-1,1,2.1,1
O=C(CCn1ccc2ccccc21)NC1CCCc2ccccc21 (configuration not stated),93*,60*,-0.25,0.1,/,0.4
Cc1cc(C)n(C(C[N+](=O)[O-])c2ccc(Cl)cc2)n1 (configuration not stated),76*,58*,0.85,0.2,/,0.4
S=C(c1ccc(-c2cccc(Cl)c2)o1)N1CCOCC1,50*,16,1.4,0.5,-1,0.8
O=C(c1ccccc1F)N1CCN(S(=O)(=O)c2ccc(S(=O)(=O)N3CCCCC3)cc2)CC1,80*,9,0.84,0.2,0.33,0.9
O=C(CSc1nc2ccc(Cl)cc2[nH]1)NCc1ccco1,47,51*,-0.7,0.5,0.73,0.5
CCOCCCNC(=O)C(NC(=O)C1CCC(=O)N1)c1ccc(C)cc1 (configuration not stated),-24,-11,-0.73,1.2,0.017,1.1
Cc1ccc(Cc2nnc3n(-c4cccc(C)c4)nc(C(=O)c4ccccc4)n3c2=O)cc1,/,/,1.5,/,/,/
Cc1cc(Cl)ccc1OCCCC(=O)N1CCCCC1,97*,-26,0.74,0,/,1.3
O=C(NC1CCCCC1)C(c1ccc2ncccc2c1)N(Cc1ccccc1)C(=O)c1cccs1 (configuration not stated),11,73*,0.17,0.9,/,0.3
OC1CCCCC1Sc1nc2ccccc2s1 (configuration not stated),66*,40,-0.6,0.3,0.58,0.6
O=c1ccn(-c2cccc(C(F)(F)F)c2)nc1-c1ccn(-c2ccccc2)n1,36,80*,0.46,0.6,/,0.2
Cc1ccc(C(c2nnnn2CCC(C)C)N2CCN(C)CC2)cc1 (configuration not stated),13,12,-1,0.9,-0.78,0.9
COc1cc(-c2nc3cnccn3c2Nc2ccc(C(C)C)cc2)ccc1O,11,19,0.017,0.9,/,0.8
COc1ccc(C(C)C)cc1S(=O)(=O)N1CCN(C)CC1,37,-16,-0.16,0.6,-1.1,1.2
Cc1cc(C)c(O)c(-c2cc(C(=O)Nc3ccc(S(=O)(=O)N4CCOCC4)cc3)[nH]n2)c1,-3,31,-0.086,1,0.78,0.7
COc1ccc2c(c1)cc(C(=O)O)n2C,-10,-16,-0.076,1.1,0.084,1.2
Brc1ccc(-c2cn3c(n2)CCc2ccc4cccnc4c2-3)cc1,5,4,0.98,0.9,/,1
O=C(CN1CCN(c2ncccn2)CC1)N(Cc1ccccc1)c1ccc(F)cc1,61*,50*,0.064,0.4,-1.1,0.5
CCOc1ccc(CNC(=O)CCCOc2cc(=O)n(C)c3ccccc23)cc1,69*,78*,1.1,0.3,/,0.2
CCO[C@@H]1OC(C(=O)N2CCN(C)CC2)=C[C@H](C(C)(C)C)[C@H]1CCCO,/,/,-0.97,/,/,/
COc1cc(OC)c(CN2CCCCCCC2)cc1Br,37,0,-0.44,0.6,/,1
Cc1cc2c(c(=O)o1)C(C(C)C)C(C#N)=C(N)O2 (configuration not stated),57*,0,0.42,0.4,-1.3,1
